In PubChem BioAssay AID1159580 (chemical genetic matrix, 2015):
In all, about 5,500 compounds went through this assay and about 2,000 (36%) were called active. About 18% were inconclusive and are not listed. Rule as the data show it: active = normalized growth mostly below about 0.91 (no sharp cut-off); inconclusive = no clear call, values can overlap the other calls; inactive = mostly above about 0.92. Some of the results follow.

Assay: chemical genetic growth profiling, strain panel (AID 1159580);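 also: tested at 20 µM; growth read once vehicle control cultures reached saturation at 30 °C; 1 = growth at the plate median or of vehicle wells; lower values mean less growth of the strain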
Conditions: S. cerevisiae deletion strains, growth OD
[1] = locus YAR019C, strain CDC15, active compounds read low
[2] = locus YBL105C, strain PKC1, active compounds read low
[3] = locus YBR135W, strain CKS1, active compounds read low
[4] = locus YBR136W, strain MEC1, active compounds read low
[5] = locus YBR160W, strain CDC28, active compounds read low
[6] = locus YDL017W, strain CDC7, active compounds read low
[7] = locus YDL028C, strain MPS1, active compounds read low
[8] = locus YDL101C, strain DUN1, active compounds read low
[9] = locus YDL108W, strain KIN28, active compounds read low
[10] = locus YDL132W, strain cdc53, active compounds read low
[11] = locus YDL214C, strain PRR2, active compounds read low
[12] = locus YDR052C, strain DBF4, active compounds read low
[13] = locus YDR054C, strain cdc34, active compounds read low
[14] = locus YDR226W, strain ADK1, active compounds read low
[15] = locus YDR477W, strain SNF1, active compounds read low
[16] = locus YER123W, strain YCK3, active compounds read low
[17] = locus YER133W, strain GLC7, active compounds read low
[18] = locus YFL009W, strain cdc4, active compounds read low
[19] = locus YFL029C, strain CAK1, active compounds read low
[20] = locus YFR003C, strain YPI1, active compounds read low
[21] = locus YFR019W, strain FAB1, active compounds read low
[22] = locus YGR040W, strain KSS1, active compounds read low
[23] = locus YGR052W, strain FMP48, active compounds read low
[24] = locus YGR092W, strain DBF2, active compounds read low
[25] = locus YHR030C, strain SLT2, active compounds read low
[26] = locus YHR079C, strain IRE1, active compounds read low
[27] = locus YHR082C, strain KSP1, active compounds read low
[28] = locus YHR205W, strain SCH9, active compounds read low
[29] = locus YIL147C, strain SLN1, active compounds read low
[30] = locus YJL095W, strain BCK1, active compounds read low
[31] = locus YJL128C, strain PBS2, active compounds read low
[32] = locus YJL157C, strain FAR1, active compounds read low
[33] = locus YJR016C, strain ILV3, active compounds read low
[34] = locus YJR066W, strain TOR1 (second series), active compounds read low
[35] = locus YJR066W, strain TOR1, active compounds read low
[36] = locus YKL048C, strain ELM1, active compounds read low
[37] = locus YKL067W, strain YNK1, active compounds read low
[38] = locus YKL101W, strain HSL1, active compounds read low
[39] = locus YKL193C, strain SDS22, active compounds read low
[40] = locus YKL203C, strain TOR2, active compounds read low
[41] = locus YLR113W, strain HOG1, active compounds read low
[42] = locus YLR133W, strain CKI1, active compounds read low
[43] = locus YLR403W, strain SFP1, active compounds read low
[44] = locus YML070W, strain DAK1, active compounds read low
[45] = locus YMR001C, strain CDC5, active compounds read low
[46] = locus YMR205C, strain PFK2 (second series), active compounds read low
[47] = locus YMR277W, strain FCP1, active compounds read low
[48] = locus YNL006W, strain LST8, active compounds read low
[49] = locus YNL020C, strain ARK1, active compounds read low
[50] = locus YNL161W, strain CBK1, active compounds read low
[51] = locus YNL183C, strain NPR1, active compounds read low
[52] = locus YNL207W, strain RIO2, active compounds read low
[53] = locus YNL222W, strain SSU72, active compounds read low
[54] = locus YNL307C, strain MCK1 (second series), active compounds read low
[55] = locus YOL078W, strain AVO1, active compounds read low
[56] = locus YOL136C, strain PFK27, active compounds read low
[57] = locus YOR061W, strain CKA2, active compounds read low
[58] = locus YOR119C, strain RIO1, active compounds read low
[59] = locus YOR231W, strain MKK1, active compounds read low
[60] = locus YOR329C, strain SCD5, active compounds read low
[61] = locus YPL031C, strain PHO85, active compounds read low
[62] = locus YPL153C, strain RAD53, active compounds read low
[63] = locus YPL204W, strain HRR25, active compounds read low
[64] = locus YPL209C, strain IPL1, active compounds read low
[65] = locus YPL256C, strain CLN2, active compounds read low
[66] = locus YPR025C, strain CCL1, active compounds read low
[67] = locus YPR111W, strain DBF20, active compounds read low
[68] = strain NNK1, active compounds read low
[69] = strain TSCII, active compounds read low
[70] = locus YFR028C, strain CDC14, active compounds read low
[71] = locus YPR106W, strain ISR1, active compounds read low
[72] = locus YAL013W, strain DEP1, active compounds read low
[73] = locus YDR150W, strain NUM1, active compounds read low
[74] = locus YMR263W, strain SAP30, active compounds read low
[75] = locus YNL128W, strain TEP1, active compounds read low
[76] = locus YNL153C, strain GIM3, active compounds read low
[77] = locus YPL241C, strain CIN2, active compounds read low

Measured: normalized growth

CC1C/C(=N/Nc2ccc(Br)cc2)c2cc(Cl)ccc2S1 (centres undefined)
inactive: [14] 0.931 | [67] 0.9
active: [1] 0.535 | [2] 0.485 | [3] 0.429 | [4] 0.497 | [5] 0.58 | [6] 0.525 | [7] 0.396 | [8] 0.458 | [9] 0.598 | [10] 0.546 | [11] 0.161 | [12] 0.703 | [13] 0.333 | [15] 0.146 | [16] 0.166 | [17] 0.213 | [18] 0.434 | [19] 0.404 | [20] 0.433 | [21] 0.124 | [22] 0.187 | [23] 0.215 | [24] 0.125 | [25] 0.193 | [26] 0.192 | [27] 0.277 | [28] 0.0907 | [29] 0.409 | [30] 0.15 | [31] 0.318 | [32] 0.168 | [33] 0.343 | [34] 0.117 | [35] 0.224 | [36] 0.198 | [37] 0.185 | [38] 0.187 | [39] 0.498 | [40] 0.182 | [41] 0.235 | [42] 0.128 | [43] 0.0605 | [44] 0.151 | [45] 0.644 | [46] 0.163 | [47] 0.519 | [48] 0.265 | [49] 0.141 | [50] 0.383 | [51] 0.194 | [52] 0.624 | [53] 0.369 | [54] 0.114 | [55] 0.529 | [56] 0.158 | [57] 0.12 | [58] 0.158 | [59] 0.187 | [60] 0.303 | [61] 0.147 | [62] 0.126 | [63] 0.131 | [64] 0.385 | [65] 0.208 | [66] 0.41 | [68] 0.545 | [69] 0.644

CC1C/C(=N/Nc2ccc(Br)cc2)c2cc(Cl)ccc2S1(=O)=O (centres undefined)
inactive: [1] 1.01 | [2] 0.996 | [3] 0.989 | [4] 0.999 | [5] 0.995 | [6] 0.997 | [7] 1 | [8] 0.988 | [9] 0.992 | [10] 0.986 | [11] 0.888 | [12] 0.998 | [13] 1 | [14] 0.986 | [15] 0.895 | [16] 0.82 | [17] 0.895 | [18] 0.991 | [19] 0.992 | [20] 0.998 | [70] 0.991 | [22] 0.893 | [23] 0.93 | [26] 0.647 | [27] 0.793 | [28] 0.728 | [29] 1 | [30] 0.8 | [31] 1 | [32] 0.801 | [33] 0.99 | [34] 0.783 | [35] 0.804 | [36] 0.906 | [37] 0.911 | [38] 0.9 | [39] 0.98 | [40] 0.92 | [41] 0.885 | [42] 0.848 | [43] 0.763 | [44] 0.841 | [45] 0.995 | [46] 0.903 | [47] 0.982 | [48] 0.984 | [49] 0.837 | [50] 0.987 | [51] 0.908 | [52] 0.992 | [53] 0.986 | [54] 0.667 | [55] 0.99 | [56] 0.8 | [58] 0.839 | [59] 0.879 | [60] 0.998 | [61] 0.868 | [62] 0.854 | [63] 0.855 | [64] 0.988 | [65] 0.879 | [66] 0.995 | [71] 0.998 | [67] 0.992 | [68] 0.994 | [69] 0.994
active: [21] 0.732 | [24] 0.397 | [25] 0.462 | [57] 0.507

Cc1nc2n(c(=O)c1CCN1CCC(c3noc4cc(F)ccc34)CC1)CCCC2
inactive: [72] 0.998 | locus YAL040C, strain CLN3, active compounds read low 1.02 | locus YCL061C, strain MRC1 (second series), active compounds read low 1.01 | [73] 1 | locus YDR363W, strain ESC2, active compounds read low 0.988 | locus YER002W, strain NOP16, active compounds read low 1 | locus YGR229C, strain SMI1, active compounds read low 1 | [74] 1 | locus YMR307W, strain GAS1, active compounds read low 1.02 | [75] 1.03 | [76] 1.01 | locus YNL175C, strain NOP13, active compounds read low 1.01 | locus YNL197C, strain WHI3, active compounds read low 1.01 | locus YNL224C, strain SQS1, active compounds read low 1 | locus YOR083W, strain WHI5 (second series), active compounds read low 1 | [77] 1

Cc1cc(CN2CC(C)OC(C)C2)cc(C)c1O (centres undefined)
inactive: [72] 1.01 | locus YBR229C, strain ROT2, active compounds read low 1.01 | [8] 1.09 | [73] 1.08 | locus YEL061C, strain CIN8, active compounds read low 0.997 | locus YGR078C, strain PAC10, active compounds read low 1.02 | [25] 1.03 | locus YHR087W, strain rtc3, active compounds read low 0.976 | locus YJR043C, strain POL32, active compounds read low 1.03 | locus YJR075W, strain HOC1, active compounds read low 1 | locus YKL190W, strain CNB1, active compounds read low 0.974 | locus YLR039C, strain RIC1, active compounds read low 1.05 | locus YLR058C, strain SHM2 (second series), active compounds read low 0.991 | locus YLR085C, strain ARP6, active compounds read low 1.03 | locus YLR262C, strain YPT6, active compounds read low 0.954 | locus YML094W, strain GIM5, active compounds read low 0.996 | locus YMR219W, strain ESC1, active compounds read low 0.997 | [74] 1.05 | [75] 0.988 | [76] 1.04 | locus YNL298W, strain CLA4 (second series), active compounds read low 1.02 | locus YNL322C, strain KRE1, active compounds read low 0.994 | locus YNR030W, strain Alg12, active compounds read low 0.992 | locus YOL006C, strain TOP1, active compounds read low 0.975 | locus YPL055C, strain LGE1, active compounds read low 1.01 | [77] 1.03 | locus YPR135W, strain CTF4, active compounds read low 1.04

O=C(Nc1ccc(Cl)cc1)O/N=C\c1ccn(-c2ccccc2)n1
active: [25] 0.611 | [28] 0.559 | [34] 0.605 | [41] 0.6 | [65] 0.662
inactive: [1] 0.958 | [2] 0.963 | [3] 0.95 | [4] 0.937 | [5] 0.962 | [6] 0.971 | [7] 0.955 | [8] 0.975 | [9] 0.941 | [10] 0.954 | [11] 0.8 | [12] 0.982 | [13] 0.952 | [14] 0.965 | [15] 0.859 | [16] 0.811 | [17] 0.882 | [18] 0.961 | [19] 0.955 | [20] 0.96 | [21] 0.956 | [70] 0.953 | [22] 0.876 | [23] 0.845 | [24] 0.775 | [26] 0.654 | [27] 0.835 | [29] 0.953 | [30] 0.738 | [31] 0.877 | [32] 0.857 | [33] 0.961 | [35] 0.834 | [36] 0.886 | [37] 0.82 | [38] 0.798 | [39] 0.948 | [40] 0.947 | [42] 0.829 | [43] 0.87 | [44] 0.804 | [45] 0.95 | [46] 0.779 | [47] 0.948 | [48] 0.954 | [49] 0.782 | [50] 0.97 | [51] 0.732 | [52] 0.954 | [53] 0.946 | [54] 0.785 | [55] 0.956 | [56] 0.797 | [57] 0.875 | [58] 0.929 | [59] 0.688 | [60] 0.954 | [61] 0.851 | [62] 0.885 | [63] 0.869 | [64] 0.959 | [66] 0.953 | [71] 0.937 | [67] 0.929 | [68] 0.903 | [69] 0.95
